Several values for one entry are separate records, joined by “and”; a condition that tells them apart may be missing. Equal entries are not always repeated. Where a structure was tested more than once in an assay, its records may differ in their call. Activity calls are given as the source filed them. The calls were made as follows: active = hit-call score of the fitted dose curve at least 0.9, where 1 is the maximum; inactive = score below 0.9.

Read-out in the first experiment: Actin alpha 1 (ACTA1), ACTA1 (gene 58)
Kind of experiment: BSK_MyoF_ACTA1: BioMAP Diversity Plus: MyoF Assay for Actin alpha 1 (ACTA1) Biomarker Activity (AID 2284244). Particulars: primary human lung fibroblasts. The essentials: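 MyoF fibroblast system (human lung); a-SMA quantified via ELISA at 24 h; DMSO-normalised, gain-of-signal endpoint.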
With `CC(CCl)OP(=O)(OC(C)CCl)OC(C)CCl` (stereo unspecified), the result was inactive.
On the same count and under the same terms, with `OCCCC(F)(F)C(F)(F)C(F)(F)F` the entry was “inactive”; with `O=C(O)C(F)(F)C(F)(F)OC(F)(F)F`, “inactive”.
As for `OCC(F)(F)C(F)(F)C(F)(F)C(F)F`, the result was inactive.
Same read-out and setting: for `O=C(CC(=O)C(F)(F)C(F)(F)F)C(F)(F)F` the value was “inactive”.
Take `O=C(Cl)C(F)(F)C(F)(F)C(F)(F)C(F)(F)C(F)(F)C(F)(F)C(F)(F)C(F)(F)F`: the AC50 was 23.6 µM (active) and 43.7 µM (active) and 30 µM (active).
On to `C=C(C)C(=O)OCC(F)(F)C(F)(F)C(F)(F)F`, for which the result was inactive.
In the case of `FC(F)(F)C(F)(F)C(F)(F)C(F)(F)C(F)(F)C(F)(F)CCS`, the result was inactive.
As for `FC(F)(F)C(F)(F)C(F)(F)C(F)(F)C(F)(F)C(F)(F)C(F)(F)C(F)(F)CCS`, the result was inactive.
In the case of `OCCCC(F)(F)C(F)(F)C(F)(F)C(F)(F)C(F)(F)C(F)(F)C(F)(F)F`, the AC50 was 37.7 µM (active) and 44.6 µM (active).
With `CCO[Si](CCC(F)(F)C(F)(F)C(F)(F)C(F)(F)C(F)(F)C(F)(F)F)(OCC)OCC`, the result was inactive.
For the molecule `FC(F)(F)C(F)(F)C(F)(F)CI`, the result was inactive.
Same read-out and setting: for `O=S(=O)(O)C(F)(F)C(F)(F)C(F)(F)C(F)(F)C(F)(F)C(F)(F)C(F)(F)F` the value was “inactive”; for `O=C(O)C(F)(F)C(F)(F)C(F)(F)C(F)(F)F`, “inactive”; for `O=C(O)C(F)(F)C(F)(F)C(F)(F)F`, “inactive”.
For `FC(F)(F)C(F)(F)C(F)(F)C(F)(F)C(F)(F)C(F)(F)C(F)(F)C(F)(F)F`, the result was inactive.
`FC(F)(F)C(F)(F)C(F)(F)C(F)(F)CCI`: the outcome was inactive.
The same measure, in the same setting: with `CCCCCCCOC(=O)c1ccccc1C(=O)OCCCCCCC` the entry was “inactive”; with `O=S(=O)(OCC(F)F)C(F)(F)F`, “inactive”; with `CCCCCCCCC(F)(F)C(F)(F)C(F)(F)C(F)(F)C(F)(F)C(F)(F)F`, “inactive”.
Turning to `C=CC(F)(F)C(F)(F)C(F)(F)C(F)(F)C(F)(F)C(F)(F)C(F)(F)C(F)(F)F`, the outcome was inactive.
On to `COC(=O)CCC(F)(F)C(F)(F)C(F)(F)C(F)(F)F`, for which the result was inactive.
With `CC(C)(C)C(=O)CC(=O)C(F)(F)C(F)(F)C(F)(F)F`, the result was inactive.
Regarding `FC(F)(F)C(F)(F)CNCC(F)(F)C(F)(F)F`, the result was inactive.
Consider `O=P(O)(O)OCCC(F)(F)C(F)(F)C(F)(F)C(F)(F)C(F)(F)C(F)(F)F`, for which the result was inactive.
For the molecule `CCCCNc1ccccc1`, the outcome was inactive.
As to `FC1CC(F)(F)C(F)(F)C1(F)F` (stereo unspecified), the outcome was inactive.
Regarding `FC(F)(F)C(F)(F)C(F)(F)N(C(F)(F)C(F)(F)C(F)(F)F)C(F)(F)C(F)(F)C(F)(F)F`, the outcome was inactive.
Take `OCC(F)(F)C(F)(F)C(F)(F)C(F)(F)C(F)(F)C(F)F`: the outcome was inactive.
On to `C=CC(=O)OCC(F)(F)C(F)(F)C(F)(F)C(F)(F)COC(=O)C=C`, for which the AC50 was 8.86 µM (active) and 9.38 µM (active).
Take `CCc1c(Br)c(Br)c(Br)c(Br)c1Br`: the result was inactive.
As for `Nc1ccc([N+](=O)[O-])cc1O`, the outcome was inactive.
For `O=C(O)C(F)(F)C(F)(F)C(F)(F)C(F)(F)C(F)(F)C(F)(F)C(F)(F)C(F)(F)Cl`, the AC50 was 50.7 µM (active) and 43.8 µM (active).
Turning to `O=C(O)C(F)(F)C(F)(F)F`, the outcome was inactive.
As for `N=C(N)C(F)(F)C(F)(F)C(F)(F)C(F)(F)C(F)(F)C(F)(F)C(F)(F)F`, the outcome was inactive.

Read-out in another experiment: Interleukin 2 (IL2), IL2 (gene 3558)
The experiment can be described thus: BSK_BT_xIL2: BioMAP Diversity Plus: BT Assay for Interleukin 2 (IL2) Biomarker Activity (AID 2284245). Particulars: primary human B cells with PBMC. The procedure, abridged:
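Co-cultures of primary human B cells and PBMC are treated with chemical and sampled at 24 h. IL-2 secretion is quantified by Luminex xMAP, with DMSO-treated wells as baseline.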
For the molecule `CC(CCl)OP(=O)(OC(C)CCl)OC(C)CCl` (stereo unspecified), the result was inactive.
Take `OCCCC(F)(F)C(F)(F)C(F)(F)F`: the result was inactive.
Turning to `O=C(O)C(F)(F)C(F)(F)OC(F)(F)F`, the result was inactive.
Turning to `OCC(F)(F)C(F)(F)C(F)(F)C(F)F`, the result was inactive.
On the same count and under the same terms, with `O=C(CC(=O)C(F)(F)C(F)(F)F)C(F)(F)F` the entry was “inactive”; with `O=C(Cl)C(F)(F)C(F)(F)C(F)(F)C(F)(F)C(F)(F)C(F)(F)C(F)(F)C(F)(F)F`, “inactive”; with `C=C(C)C(=O)OCC(F)(F)C(F)(F)C(F)(F)F`, “inactive”.
In the case of `FC(F)(F)C(F)(F)C(F)(F)C(F)(F)C(F)(F)C(F)(F)CCS`, the outcome was inactive.
Same read-out and setting: with `FC(F)(F)C(F)(F)C(F)(F)C(F)(F)C(F)(F)C(F)(F)C(F)(F)C(F)(F)CCS` the entry was “inactive”.
Consider `OCCCC(F)(F)C(F)(F)C(F)(F)C(F)(F)C(F)(F)C(F)(F)C(F)(F)F`, for which the AC50 is 20.5 µM (active) and 33.2 µM (active).
As to `CCO[Si](CCC(F)(F)C(F)(F)C(F)(F)C(F)(F)C(F)(F)C(F)(F)F)(OCC)OCC`, the outcome was inactive.
For the molecule `FC(F)(F)C(F)(F)C(F)(F)CI`, the result was inactive.
For `O=S(=O)(O)C(F)(F)C(F)(F)C(F)(F)C(F)(F)C(F)(F)C(F)(F)C(F)(F)F`, the outcome was inactive.
For the molecule `O=C(O)C(F)(F)C(F)(F)C(F)(F)C(F)(F)F`, the result was inactive.
With `O=C(O)C(F)(F)C(F)(F)C(F)(F)F`, the outcome was inactive.
Take `FC(F)(F)C(F)(F)C(F)(F)C(F)(F)C(F)(F)C(F)(F)C(F)(F)C(F)(F)F`: the result was inactive.
For `FC(F)(F)C(F)(F)C(F)(F)C(F)(F)CCI`, the result was inactive.
As to `CCCCCCCOC(=O)c1ccccc1C(=O)OCCCCCCC`, the AC50 was 17.5 µM (active).
Take `O=S(=O)(OCC(F)F)C(F)(F)F`: the result was inactive.
In the case of `CCCCCCCCC(F)(F)C(F)(F)C(F)(F)C(F)(F)C(F)(F)C(F)(F)F`, the outcome was inactive.
`C=CC(F)(F)C(F)(F)C(F)(F)C(F)(F)C(F)(F)C(F)(F)C(F)(F)C(F)(F)F`: the result was inactive.
`COC(=O)CCC(F)(F)C(F)(F)C(F)(F)C(F)(F)F`: the result was inactive.
`CC(C)(C)C(=O)CC(=O)C(F)(F)C(F)(F)C(F)(F)F`: the result was inactive.
Take `FC(F)(F)C(F)(F)CNCC(F)(F)C(F)(F)F`: the result was inactive.
On to `O=P(O)(O)OCCC(F)(F)C(F)(F)C(F)(F)C(F)(F)C(F)(F)C(F)(F)F`, for which the outcome was inactive.
Turning to `CCCCNc1ccccc1`, the result was inactive.
Consider `FC1CC(F)(F)C(F)(F)C1(F)F` (stereo unspecified), for which the outcome was inactive.
With `FC(F)(F)C(F)(F)C(F)(F)N(C(F)(F)C(F)(F)C(F)(F)F)C(F)(F)C(F)(F)C(F)(F)F`, the result was inactive.
With `OCC(F)(F)C(F)(F)C(F)(F)C(F)(F)C(F)(F)C(F)F`, the result was inactive.
In the case of `C=CC(=O)OCC(F)(F)C(F)(F)C(F)(F)C(F)(F)COC(=O)C=C`, the AC50 was 11.2 µM (active) and 9.62 µM (active).
`CCc1c(Br)c(Br)c(Br)c(Br)c1Br`: the outcome was inactive.
For the molecule `Nc1ccc([N+](=O)[O-])cc1O`, the result was inactive.
As to `O=C(O)C(F)(F)C(F)(F)C(F)(F)C(F)(F)C(F)(F)C(F)(F)C(F)(F)C(F)(F)Cl`, the outcome was inactive.
For `O=C(O)C(F)(F)C(F)(F)F`, the outcome was inactive.
`N=C(N)C(F)(F)C(F)(F)C(F)(F)C(F)(F)C(F)(F)C(F)(F)C(F)(F)F`: the AC50 was 45.7 µM (active) and the outcome was inactive.

The values above are taken from PubChem BioAssay (EPA / NIEHS).
